ALR H2O2 inh: inhibitors of human ALR sulfhydryl oxidase, primary screen, biochemical, H2O2 detection, HRP-luminol luminescence, single point. purified ALR, DTT oxidation. inhibition, % (concentration not given with the values). 3.8% of 290,000 active. AID 485317, 2010;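 active = mean replicate inhibition above about 79%, with every replicate also reaching it, limit read from the data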
Target sequence (P55789 whole entry, looked up): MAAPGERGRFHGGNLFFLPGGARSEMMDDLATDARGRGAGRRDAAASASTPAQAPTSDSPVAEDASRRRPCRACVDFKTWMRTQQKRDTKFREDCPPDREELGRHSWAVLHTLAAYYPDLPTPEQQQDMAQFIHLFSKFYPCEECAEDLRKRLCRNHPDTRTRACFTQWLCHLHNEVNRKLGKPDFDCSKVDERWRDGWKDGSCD
M18AAP inhibitor: PfM18AAP inhibitors, malaria aminopeptidase, primary screen, biochemical, QFRET, recombinant enzyme. M18 aspartyl aminopeptidase (Plasmodium falciparum 3D7). H-Glu-NHMec fluorogenic cleavage. inhibition, % at 7.35 µM. 1.2% of 290,000 active. AID 1822, 2009;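 active = inhibition above the campaign mean inhibition over all tested compounds plus 3 SD, cut at about 28% in these data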;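 note: 0% = plate median of test compound wells and 100% = 2 mM ZnCl2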
Granule exo inh: LAMP-1 surface exposure blockers, TALL-104 cells – cell-based, flow cytometry, MLPCN library, primary screen; TALL-104 LAMP-1 surface exposure; cells stimulated with thapsigargin and PMA; 0.66% of 360,000 active; inhibition, % at 10 µM; AID 651702, 2012;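 active = inhibition above about 55%, limit read from the data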
SMARCA2 activ: SMARCA2 (BRM) function activators, primary screen, cell-based, luminescence, high throughput. MG213 cells, MMTV-luciferase reporter, dexamethasone, overnight. 1% of 370,000 active. activation, % at 9.1 µM; in the data active = activation above about 7.8%;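 note: 0% = vehicle wells and 100% = reference activator wells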
GASC-1 inh: inhibitors of GASC-1 histone demethylase, primary screen, biochemical, fluorescence, DELFIA europium; Lysine-specific demethylase 4C (Homo sapiens), Q9H3R0; GST-JMJD2C(1-420) H3K9me3 demethylation; inhibition, % at 2.35 µM; 0.069% of 330,000 active; AID 2099, 2009;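 active = more than half of a compound's replicate wells show inhibition beyond 50%, single wells judged on their own value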;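 note: signal counts dimethyl H3K9 product captured on neutravidin plate; 0% = median of DMSO wells and 100% = 0.3 times that DMSO median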
Target sequence (Q9H3R0 1-420 limits assumed): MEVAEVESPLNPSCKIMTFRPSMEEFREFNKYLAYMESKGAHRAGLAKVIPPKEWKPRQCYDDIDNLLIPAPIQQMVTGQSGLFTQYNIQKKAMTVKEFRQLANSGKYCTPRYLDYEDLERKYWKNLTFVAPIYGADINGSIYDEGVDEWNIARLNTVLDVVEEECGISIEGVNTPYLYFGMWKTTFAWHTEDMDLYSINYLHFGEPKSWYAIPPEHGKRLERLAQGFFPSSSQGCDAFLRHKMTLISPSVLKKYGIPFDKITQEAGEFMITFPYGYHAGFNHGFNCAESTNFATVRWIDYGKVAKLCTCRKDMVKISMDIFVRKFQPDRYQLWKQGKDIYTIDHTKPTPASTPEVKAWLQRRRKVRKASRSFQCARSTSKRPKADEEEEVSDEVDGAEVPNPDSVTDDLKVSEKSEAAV
MIN6 prolif: inducers of MIN6 beta-cell proliferation, primary screen, ATP luminescence, uHTS. MIN6 cells proliferation, ATPlite luminescence, 48 h; cells starved in 0.2% serum; 100% = growth in 10% serum. proliferation, % at 10 µM. 0.29% of 330,000 active. AID 2380, 2010;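 active = compounds whose signal lies at least 3.5 SD above the mean of all wells on their plate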;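 note: 0% = DMSO-treated cells in low-serum medium and 100% = 10% serum control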
An asterisk follows results filed as active; x = not tested or not shown. Only some compounds are listed: those with a hit (about 5.4% of all), similar ones and a draw of the others.

SMILES | ALR H2O2 inh | M18AAP inhibitor | Granule exo inh | SMARCA2 activ | GASC-1 inh | MIN6 prolif
Cc1cnc(NC(=O)CSc2nnc(COc3ccccc3)o2)s1 | x | 27.0 | 9.3 | 3.0 | -3.9 | -2.0
O=c1cc(O)nc(-c2ccc(Cl)cc2)s1 | 93.5* | 8.7 | 3.3 | -1.8 | -9.0 | 0.4
CCNC(=O)NC(=O)CSc1ccc2ccccc2c1 | 98.0* | -7.3 | 1.6 | -2.2 | -4.9 | -1.0
COc1cccc(NC(=O)c2cc([N+](=O)[O-])ccc2NC(=O)CNCC2CCCO2)c1 (configuration not stated) | 99.6* | 12.9 | -3.0 | 6.5 | 5.4 | 1.6
O=C(c1ccc(Cn2cc(Cl)cn2)cc1)N1CCN(c2ccccc2)CC1 | 98.3* | 6.5 | -2.1 | 1.1 | -0.4 | -4.4
CCC1CCCCN1S(=O)(=O)c1ccc(C(=O)Nc2nnc(-c3cccs3)o2)cc1 (configuration not stated) | 97.9* | -4.1 | 3.8 | x | 6.9 | -3.5
O=C(NCC1CCCO1)c1ccc2c(c1)N(Cc1ccc(F)cc1)CCS2 (configuration not stated) | 98.6* | 2.9 | -1.4 | -1.7 | -2.6 | 8.7
O=C(CSc1nnc(-c2ccncc2)n1-c1ccccc1)Nc1ccc2c(c1)OCCO2 | x | x | x | -5.2 | x | x
CC(=O)C1=C(O)C(=O)N(c2ccc(O)cc2)C1c1ccc([N+](=O)[O-])cc1 (configuration not stated) | 81.8* | 5.3 | 0.7 | -1.9 | 3.6 | -1.4
Cc1ccc(C(=O)/C=C/c2ccc(-c3ccc(C)cc3)o2)cc1 | x | -7.8 | 71.5* | 5.7 | -12.9 | -7.2
CCN(CC)c1ccc(NC(=S)NCC2CCCO2)cc1 (configuration not stated) | 99.6* | 4.8 | -4.2 | 3.6 | 3.9 | 0.0
CN1CCCNc2nc3ccccc3nc21 | 80.0* | -4.5 | 3.1 | 6.1 | 0.6 | 1.0
O=C(CSc1nnc(CNC(=O)c2cccs2)o1)c1ccccc1 | 53.7 | 4.9 | -6.5 | -4.3 | 96.6* | 0.3
NC(=O)c1oc2ccccc2c1NC(=O)C1CCCCC1 | 96.1* | 4.9 | -6.0 | -3.1 | 3.6 | 1.7
CCNC(=O)c1ccc(CSc2nc3ccccc3s2)cc1 | 98.5* | 0.2 | 3.2 | 0.3 | -1.2 | -2.3
Cc1c(/C=C2\NC(=O)NC2=O)c2ccccc2n1C | 98.3* | 5.8 | 1.8 | -1.6 | -3.5 | -3.2
COc1ccc(OC)c(S(=O)(=O)Nc2ccccc2O)c1 | 98.7* | x | -5.0 | -3.1 | -10.7 | -2.7
COc1ccc(Cl)cc1N(C(=O)c1ccco1)C(C(=O)NC1CCCC1)c1ccncc1 (configuration not stated) | -1.5 | -1.0 | 27.2 | -2.2 | -6.8 | 2.7
Cc1ccc(NNC2CC(=O)N(c3cccc(Cl)c3)C2=O)cc1 (configuration not stated) | x | -0.2 | -7.0 | 1.8 | x | -4.3
O=C(CSc1ncnc2scc(-c3ccccc3)c12)N1CCN(Cc2ccc3c(c2)OCO3)CC1 | -4.2 | -0.5 | -2.9 | -2.3 | 1.4 | 0.0
Cc1ccc(-n2c(N)cc(=O)nc2SCC(=O)N2CCN(c3ccccc3)CC2)cc1 | 97.5* | -0.3 | 0.3 | -0.7 | -1.2 | -1.6
CN1C(=O)C[C@@](C#N)(C(=O)NCc2ccccc2)[C@H]1c1ccccc1 | x | x | x | -0.8 | x | x
CC1=CC(c2ccc(Cl)cc2)n2nc(NS(=O)(=O)c3ccc(C)cc3)nc2N1 (configuration not stated) | 96.4* | -3.6 | 0.0 | 3.7 | 7.1 | -1.6
Cc1cc(C(=O)CN2C(=O)NC3(CCCc4ccccc43)C2=O)c(C)n1Cc1ccccc1 (configuration not stated) | 31.4 | 4.7 | -0.1 | -0.7 | -9.3 | -5.4
COc1cccc(OCc2cc(/C=N/n3cncn3)ccc2OC)c1 | -4.9 | 2.0 | 2.8 | 1.8 | -12.4 | -1.5
SMILES | ALR H2O2 inh | M18AAP inhibitor | Granule exo inh | SMARCA2 activ | GASC-1 inh | MIN6 prolif
COc1ccc(CN2CCC[C@]3(N[C@H](c4ccccc4)[C@@H]4C(=O)N(Cc5ccccc5)C(=O)[C@@H]43)C2=O)cc1 | x | x | -2.2 | -0.8 | x | x
COc1cc(/C=N/NC(=O)CSCc2ccc([N+](=O)[O-])cc2)cc(OC)c1OC | 98.2* | -1.5 | -2.9 | -1.6 | -13.6 | -2.5
Oc1ccc(/C=N/N=C/c2ccc(O)cc2)cc1 | 95.7* | -6.8 | 0.3 | 3.0 | -4.6 | -2.4
Cc1ccc(CNC(=O)CC(C)S(=O)(=O)c2ccc3c(c2)NC(=O)CS3)o1 (configuration not stated) | 97.9* | -25.7 | 2.4 | 2.1 | 3.2 | 0.1
CCOC(=O)c1csc(NC(=O)C2CCCN(S(=O)(=O)c3ccc(C)cc3)C2)n1 (configuration not stated) | x | x | x | -6.5 | x | x
COc1cc(Cn2c3ccc(NC(=O)CC(C)C(F)(F)F)cc3c(=O)n2C)ccc1F (configuration not stated) | x | x | -0.8 | -1.7 | x | x
O=C(CC1(O)C(=O)N(C/C=C/c2ccccc2)c2ccccc21)c1ccccn1 (configuration not stated) | -19.7 | 31.6* | 10.1 | -1.7 | -3.2 | -5.6
CCOC(=O)N1CCN(C(=O)c2ccc3c(c2)N(CC)CCS3)CC1 | 46.8 | 3.5 | 6.9 | -3.3 | -7.9 | -3.0
O=C(CSCc1ccccc1)N1CCN(c2ccccc2)CC1 | 98.2* | 2.4 | 1.2 | 3.4 | 1.4 | 0.0
COc1cccc(/C=C2\CC3(OC(=O)C(C)(C)C)CCCN2C3)c1 (configuration not stated) | x | x | x | -3.1 | x | x
Cc1nc(=S)n(-c2ccccc2)[nH]1 | 46.6 | 2.6 | 0.0 | 0.0 | 3.6 | -0.7
COCCSc1ncccc1-c1nc2ccccc2[nH]1 | x | x | x | -1.2 | x | x
C=C(C)CC1Nc2ccccc2NC1CC(=C)C (configuration not stated) | 98.6* | -10.8 | 4.5 | -1.3 | -3.9 | -3.0
CCCCC(NC(=O)Cc1c(C)c2cc3c4c(oc3c(C)c2oc1=O)CCCC4)C(=O)O (configuration not stated) | 63.9 | -5.4 | 0.7 | 1.3 | -7.3 | -3.8
O=C(NC1CCCN(Cc2ccc(Cl)cc2)C1)C1CCC1 (configuration not stated) | x | -5.8 | -2.2 | -1.6 | 9.8 | -1.3
Cc1nc2ccccn2c1C(=O)NNC(=S)Nc1ccccc1 | 96.5* | 17.3 | -5.8 | 2.0 | -9.2 | 2.0
COCCNC(=S)N/N=C(\C)c1ccc(O)cc1 | 98.9* | 9.5 | -0.1 | -1.6 | 4.0 | 0.0
CC(c1ccccc1)N(NC(=O)C(O)(c1ccccc1)c1ccccc1)C(=O)c1ccccc1 (configuration not stated) | x | -1.1 | 11.7 | -3.2 | 18.7 | 0.0*
O=c1cc(-c2ccc(O)c(O)c2)oc2c1ccc1ccccc12 | 61.6 | x | -2.8 | -3.0 | -20.4 | -6.2
Oc1c(Br)cc2oc3c(c2c1CNCc1ccccc1)CCCC3 | -18.6 | 31.1* | -3.2 | -3.8 | 12.1 | 0.6
